Rows were chosen to be rich in hits. Some 7.4% of all compounds tested hit in one or more screens of this group.
FLuc counter: firefly luciferase modulation, counter-screen for miR-21 project | Potency, µM (highest dose often 57.5 µM), without a hit: at the top dose activity change, negative = inhibition, hits mostly inhibitors | purified FLuc, Km substrates, luminescence inhibition | 6.9% of 360,000 active | P08659;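 note: plate controls were vehicle for no effect and reference inhibitor for full effect; nearly all actives have a fitted effect of over 55% in size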
Target sequence (P08659 whole entry, looked up): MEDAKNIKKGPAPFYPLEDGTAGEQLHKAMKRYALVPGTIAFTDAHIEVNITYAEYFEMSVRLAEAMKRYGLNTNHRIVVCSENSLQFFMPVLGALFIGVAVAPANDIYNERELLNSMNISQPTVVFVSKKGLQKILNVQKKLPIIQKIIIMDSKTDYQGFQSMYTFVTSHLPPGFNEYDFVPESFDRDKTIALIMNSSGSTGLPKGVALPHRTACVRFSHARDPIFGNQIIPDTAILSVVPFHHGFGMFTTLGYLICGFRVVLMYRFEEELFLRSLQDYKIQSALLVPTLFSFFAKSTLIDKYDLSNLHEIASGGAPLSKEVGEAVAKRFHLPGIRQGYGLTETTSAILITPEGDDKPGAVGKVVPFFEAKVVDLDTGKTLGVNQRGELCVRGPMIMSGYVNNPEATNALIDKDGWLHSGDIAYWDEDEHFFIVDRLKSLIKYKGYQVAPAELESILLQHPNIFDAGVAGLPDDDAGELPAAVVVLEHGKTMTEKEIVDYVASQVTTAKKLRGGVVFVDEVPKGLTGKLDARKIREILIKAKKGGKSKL
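Purified P. pyralis luciferase (10nM final) with 10uM D-luciferin and 10uM ATP (Km levels) in 50mM Tris acetate pH 7.5, 10mM Mg acetate, 0.01% Tween-20, 0.05% BSA; qHTS 6-point titration, ~60 µM downward; luminescence read.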
ELG1 genotox: genotoxicity induction in ELG1-luciferase HEK293T cells; HEK293T ELG1-luciferase reporter, luminescence, 16 h; Potency, µM (titrated, usually from 46 µM), for inactives: at the top dose activity change, positive = activation, usual class: activators; 1.3% of 330,000 active; note: % of control where 0% means no effect; nearly all actives have a fitted effect of over 60% in size
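After overnight (16 hr) compound treatment at 37 °C, ELG1-luciferase HEK293T cells were lysed with ONE-Glo; luminescence quantified 30 min later at room temperature.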
Rab9 promoter act: Rab9 promoter activation; Huh7 Rab9 promoter-luciferase reporter, luminescence, 24 h; Potency, µM (series often up to 9.22 µM), for the others: top-dose activation, negative = inhibition, most hits filed as activators; 2.8% of 320,000 active; note: % of control where 0% means no effect; nearly all actives have a fitted effect of over 60% in size
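Promoter activation is measured as luciferase luminescence in Huh7 cells stably transfected with a Rab9 promoter–luciferase construct, following 24 h compound exposure at 37 °C and 10 min reagent incubation at ambient temperature.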
NPC1 promoter act: NPC1 promoter activation | Huh7 NPC1 promoter luciferase reporter, 24 h | Potency, µM (highest dose often 9.22 µM), for the others: at the highest dose activation, usual class: activators | 2.4% of 320,000 active | AID 485313; note: % of control where 0% means no effect; nearly all actives have a fitted effect of over 60% in size
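Stable NPC1-promoter luciferase Huh7 line; cpd (DMSO) 24 h, 37 °C, 5% CO2; Amplite luciferase reagent 10 min RT; luminescence readout. qHTS format.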
p53 reactivator: mutant p53 re-activation in reporter cells; H1299 p53-A138V BP100-luciferase reporter, luminescence, 24 h; Potency, µM (highest dose often 92.2 µM), for the others: at the top dose activity change, positive = activation, usual class: activators; 0.063% of 320,000 active; note: % of control where 0% means no effect; nearly all actives have a fitted effect of over 45% in size
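H1299 (p53-null), stable ts p53-A138V + BP100-Luc; 1000 cells/well, Opti-MEM/10% FBS; cpd 4 pt, 1:5; 24 h, 37 deg C, 5% CO2; detection reagent 10 min RT; luminescence.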
SMN2 splice enh: SMN2 splice variant enhancement | HEK293 SMN2-luciferase splicing reporter, luminescence, 30-36 h | Potency, µM (series often up to 46.1 µM), inactives show top-dose activity change, positive = activation, usual class: activators | 2.8% of 210,000 active | AID 1458; note: % of control where 0% means no effect; nearly all actives have a fitted effect of over 55% in size
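HEK293 cells carry an SMN2 […]–luciferase reporter in which exon 7 inclusion puts luciferase in frame. Cells were plated 10-12 h before compound addition, then incubated 30-36 h at 37C. ONE-Glo luminescence was read; sodium butyrate at 4.5 mM final served as control.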
Active calls of the source: *; ? = inconclusive; · = no result given; [ ] = dose if it differs, or a comment. Calls come from the whole dose curve; as a rule, active = well fitted curve in the direction sought with a large enough effect; inconclusive = small, poorly fitted or top-dose-only effect, or another doubt; inactive = no such curve, though single readings can be large; an effect the other way counts as inactive or inconclusive. Potency is the fitted concentration of half-maximal effect.

SMILES | FLuc counter | ELG1 genotox | Rab9 promoter act | NPC1 promoter act | p53 reactivator | SMN2 splice enh
O=C(Nc1nc(-c2nc3ccccc3s2)cs1)C1COc2ccccc2O1 (centres undefined) | 19µM* | 1.1% | 28.1% | 20.1% | ? | 25.1µM*
CCOc1cc(/C=C2\SC(=S)N(Nc3ccccc3)C2=O)ccc1O | 6.75µM* | ? | 4.9% | ? | 22.1% | -8.8%
O=C(CCc1nc2ccccc2s1)c1ccccc1 | 15.1µM* | 12.8% | ? | 27.5% | ? | 23.5%
CCOC(=O)C1(CCc2ccccc2)CCN(C(=O)c2occc2C)CC1 | -17.5% | -5.1% | -3.9% | -2.9% | 3.2% | ·
COc1ccc(NC(=O)c2cc(C3CC3)on2)c(OC)c1 | ? | 18.4µM* | ? | ? | ? | 20µM*
COc1ccc(OC)c(C(=O)COC(=O)c2c(OC)cccc2OC)c1 | 3.1% | 1.7% | 4.4% | -3.7% | -5.9% | -15.0%
CCn1c2ccccc2c2cc(/C(C)=N/O)ccc21 | -21.2% | 0.7% | -3.5% | -4.4% | 26.0% | -24.8%
CN(C)c1ccc(N=Cc2nc(-c3ccccc3)oc2OC(=O)c2cccc(Cl)c2)cc1 | ? | ? | 4.47µM* | ? | · | 11.2µM*
O=C(COc1ccc(F)cc1Cl)Nc1cccc(S(=O)(=O)N2CCCC2)c1 | 13.5µM* | -0.3% | 2.6% | -1.2% | ? | ·
Cc1ccc(S(=O)(=O)CCC(=O)OCC(=O)c2cc(C)n(C)c2C)cc1 | ? | 2.5% | -0.7% | -1.6% | 6.3% | ·
Cc1ccc(NC(=O)c2cccc3ccccc23)cc1 | 15.1µM* | 17.7% | ? | ? | · | ·
Cc1noc(C)c1NC(=O)Nc1cccc2c1O[C@H](CN(C)C(=O)Nc1ccc(C(F)(F)F)cc1)[C@@H](C)CN([C@H](C)CO)C2=O | · | -2.4% | · | · | -4.8% | ·
O=C(Nc1sc2c(c1C(=O)O)CCC2)c1ccccc1 | 15.1µM* | 22.9% | ? | 26.0% | ? | 10µM*
COc1c(O)c(O)cc2c1oc1c3ccccc3oc(=O)c21 | · | · | · | · | · | -11.6%
CCN1CCN(c2ncnc3c2cnn3-c2ccccc2)CC1 | 23.9µM* | ? | 29.3% | ? | ? | -11.7%
CC(NC(=O)C12CC3CC(C)(CC(C)(C3)C1)C2)c1ccncc1 (centres undefined) | 9.1% | -2.3% | -4.4% | 3.8% | · | ·
COC(=O)CC1C(C)(C)C(=O)C2CC3=C4CC(=O)OC(c5ccoc5)[C@]4(C)CCC3[C@@]1(C)C2=O (some centres undefined) | · | · | · | · | · | -26.5%
O=C(c1cccc(F)c1)N1CCC2(CC1)CCN(c1ccncc1)CC2 | · | · | · | · | · | -29.8%
NS(=O)(=O)c1nc(S(=O)(=O)O)c2[nH]cnc2n1 | · | · | · | · | · | -6.3%[9.22 µM]
COc1cc([N+](=O)[O-])ccc1N/C=C/C(=O)c1cccs1 | 0.12µM* | ? | 1.12µM* | 0.501µM* | -2.3% | 1.58µM*
O=[N+]([O-])c1ccc(N/N=C/c2c[nH]c3ccccc23)cc1 | ? | 15.3% | -2.3% | -1.6% | 21.2% | -9.8%
O=C(c1cc2cc(Cl)ccc2o1)N1CCCCCC1 | 2.5% | 12.8% | 3.98µM* | ? | 18.0% | ·
Cc1ccccc1-c1nc2sc(-c3ccccc3)cc2c(=O)o1 | 4.78µM* | 5.6% | 9.5% | -33.9% | 7.4% | -4.9%
Cc1ccc2cc3cc(C(=O)N4CC(C)CC(C)C4)oc3nc2c1 (centres undefined) | ? | 0.9% | 21.0% | 6.8% | 27.9% | 22.1%
Cc1ccc(NC(=S)N/N=C/c2c(C)[nH]c3ccccc23)cc1 | 19µM* | 0.7% | -0.8% | 0.3% | 0.1% | -27.1%
SMILES | FLuc counter | ELG1 genotox | Rab9 promoter act | NPC1 promoter act | p53 reactivator | SMN2 splice enh
COc1ccc(-c2cccc(C(=O)Nc3ccc(C)cc3)c2)cc1 | -17.8% | 0.5% | 3.2% | -3.8% | 0.3% | -0.5%
Cc1ccc2nc3c(cc(C#N)c(=O)n3-c3nnc(SCc4ccccc4Cl)s3)c(=O)n2c1 | 1.9% | · | · | · | · | 4.0%
COc1ccccc1CCC(=O)Nc1nc2ccccc2[nH]1 | 13.5µM* | ? | ? | ? | ? | 12.6µM*
Cc1c(C(=O)NCc2ccc(F)cc2)sc2nc(-c3ccccc3)cn12 | -10.2% | · | · | · | · | ·
COC(=O)Cn1c(=NC(=O)c2cccc(OC)c2)sc2cc(OC)ccc21 | 3.01µM* | -1.5% | 11.2% | 11.9% | 8.9% | -8.1%
COc1ccc(C(=O)N=c2sc3ccccc3n2C)cc1 | 1.69µM* | ? | 2.51µM* | 3.16µM* | 0.5% | 2.51µM*
CCN(CC(=O)Nc1ccc(NC(C)=O)cc1)C(=O)c1ccc2c(c1)S(=O)(=O)N=C1CCCCCN12 | 10.7µM* | -9.7% | -1.4% | 0.4% | 1.3% | ·
Cc1cccc(-c2[nH]c(C(C)(C)C)nc2-c2ccc3nccnc3c2)n1 | · | · | -22.5%[46.1 µM] | -11.0%[46.1 µM] | · | ·
Cc1cc(C(=O)NCCC2=CCCCC2)no1 | -6.4% | -1.8% | 14.7% | 23.8% | 0.2% | 8.3%
COc1ccc2[nH]cc(CCNc3cc(-c4ccoc4)ncn3)c2c1 | · | · | · | · | · | -16.0%
C/C(=N/Oc1nc(C)cc(C)n1)c1ccc(Cl)cc1Cl | 7.0% | -0.6% | -0.9% | -1.0% | -11.1% | -14.1%
CC(=O)Nc1ccc(NC(=O)c2cccc3ccccc23)cc1 | 1.7% | -23.3% | -5.4% | -3.8% | · | ·
CCCC(=O)Nc1ccc(NC(=O)c2ccccc2)nc1 | 4.78µM* | ? | 0.282µM* | 0.316µM* | 3.4% | ·
CCc1nn(CC(=O)NCc2ccc(C)cc2)c(=O)c2cc3occc3n12 | -5.7% | · | · | · | · | -4.6%
O=C(Nc1nnc(-c2ccc3c(c2)CCCC3)o1)c1ccccc1 | 19µM* | ? | -5.8% | 4.3% | 10.8% | -48.1%
COc1ccc(C(=O)NNC(=S)Nc2ccccc2)cc1 | 10.7µM* | ? | 0.562µM* | 2.51µM* | ? | 11.2µM*
N#Cc1ccsc1NC(=O)COC(=O)c1ccc(Br)o1 | · | 4.2% | · | · | 7.5% | ·
O=[N+]([O-])c1ccc(-c2csc(N3CCCCCC3)n2)cc1 | 12µM* | 14.4% | ? | ? | · | ·
Cc1ccccc1C(=O)NNC(=O)/C=C/c1ccccc1 | -5.6% | 1.5% | 4.4% | 0.3% | 3.9% | 18.3%
COc1cc([N+](=O)[O-])ccc1NC(=O)/C=C\C(=O)O | 3.5% | 0.5% | 2.6% | 0.1% | -0.6% | 8.1%
COc1ccc(Cl)cc1NC(=O)CSc1nc(=O)[nH]c2c1CCC2 | -12.3% | · | · | · | · | ·
CN(C(=O)Cn1c(=O)n(Cc2ccc(C(=O)NCc3ccc4c(c3)OCO4)cc2)c(=O)c2ccccc21)c1ccccc1 | -3.9% | · | · | · | · | 15.3%
Cc1cc(NC(=S)Nc2ccc(C)c(Cl)c2)n[nH]1 | 16.9µM* | ? | ? | ? | 3.8% | 17.8µM*
COc1ccc(C(=O)Nc2ccc(OC)c(OC)c2)cc1 | 12µM* | ? | ? | ? | 27.6% | 11.2µM*

From PubChem BioAssay
